# This is one part of a sample in which hits are shown more often than they occur.
# IDE exosite inh = exo-site inhibitors of human insulin-degrading enzyme; purified IDE, FL-6b probe fluorescence polarization; hits give low values; z-score at 20 µM; 17,000 compounds, 6.3% hits; AID 1259349;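 active = z-score of -3 or lower, meaning strong loss of probe binding signal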;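 also: His-tagged human IDE residues 42-1019 made in E. coli with 30 nM FL-6b probe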
# Target sequence (P14735 42-1019 limits assumed): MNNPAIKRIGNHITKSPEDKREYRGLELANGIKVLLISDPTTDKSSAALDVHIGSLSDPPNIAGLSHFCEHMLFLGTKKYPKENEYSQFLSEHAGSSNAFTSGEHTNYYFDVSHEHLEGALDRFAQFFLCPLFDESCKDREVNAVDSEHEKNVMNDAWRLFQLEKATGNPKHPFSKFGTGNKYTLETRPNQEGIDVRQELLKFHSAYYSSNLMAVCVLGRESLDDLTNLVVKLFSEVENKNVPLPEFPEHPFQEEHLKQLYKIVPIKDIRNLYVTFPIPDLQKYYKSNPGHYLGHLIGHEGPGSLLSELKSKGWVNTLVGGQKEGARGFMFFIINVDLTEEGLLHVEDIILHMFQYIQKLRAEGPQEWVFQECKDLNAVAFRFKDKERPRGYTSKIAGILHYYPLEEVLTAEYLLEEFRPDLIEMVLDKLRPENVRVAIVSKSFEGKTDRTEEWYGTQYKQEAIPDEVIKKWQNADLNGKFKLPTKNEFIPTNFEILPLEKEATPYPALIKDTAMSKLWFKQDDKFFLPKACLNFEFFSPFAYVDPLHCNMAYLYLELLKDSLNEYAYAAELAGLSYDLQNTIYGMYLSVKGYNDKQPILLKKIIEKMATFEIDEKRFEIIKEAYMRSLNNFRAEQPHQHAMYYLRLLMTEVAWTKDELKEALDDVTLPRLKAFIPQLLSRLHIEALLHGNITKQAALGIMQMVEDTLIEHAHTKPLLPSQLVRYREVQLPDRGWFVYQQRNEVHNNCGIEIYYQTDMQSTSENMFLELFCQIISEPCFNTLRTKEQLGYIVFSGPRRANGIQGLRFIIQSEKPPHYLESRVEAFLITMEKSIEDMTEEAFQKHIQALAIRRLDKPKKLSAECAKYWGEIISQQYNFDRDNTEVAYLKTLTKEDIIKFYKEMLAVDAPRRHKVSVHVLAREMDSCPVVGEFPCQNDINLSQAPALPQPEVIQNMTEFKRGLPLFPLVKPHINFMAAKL
# The depositor's hits bear a star.
SMILES,IDE exosite inh
O=C(Cc1ccccn1)N1CCCCN2[C@H](C1)[C@@H](c1ccc(-c3ccccc3)cc1)[C@@H]2CO,-1.2
O=C(Cc1cccnc1)N1CCCCN2[C@@H](CO)[C@H](c3ccc(/C=C/c4ccccc4)cc3)[C@@H]2C1,-9.2*
COc1ccc(C#Cc2ccc([C@H]3[C@@H](CO)N4CCCCN(C(=O)Cc5cccnc5)C[C@H]34)cc2)cc1,-1.3
O=C(Cc1ccccn1)N1CCCCN2[C@H](CO)[C@@H](c3ccc(-c4ccc(F)cc4)cc3)[C@@H]2C1,0.033
COc1ccc(C#Cc2ccc([C@@H]3[C@@H](CO)N4CCCCN(C(=O)Cc5ccccc5)C[C@@H]34)cc2)cc1,1.5
CCC(=O)N1[C@@H]2Cn3c(ccc(C4=CCCC4)c3=O)[C@H]1[C@@H](C(=O)OC)[C@@H]2CO,0.87
COc1ccc(C#Cc2ccc([C@@H]3[C@@H](CO)N4CCCCN(C(=O)Cc5ccncc5)C[C@H]34)cc2)cc1,-0.52
CCC(=O)N1[C@@H]2c3ccc(C4=CCCC4)c(=O)n3C[C@H]1[C@H](CO)[C@H]2C(=O)OC,0.59
O=C(Cc1ccccn1)N1CCCCN2[C@H](CO)[C@H](c3ccc(-c4ccccc4)cc3)[C@H]2C1,-4.7*
O=C(Cc1cccnc1)N1CCCCN2[C@H](CO)[C@@H](c3ccc(C#CC4CCCC4)cc3)[C@H]2C1,1.5
CC(C)CC#Cc1ccc([C@H]2[C@H](CO)N3CCCCN(C(=O)Cc4ccccn4)C[C@@H]23)cc1,4.9
O=C(Cc1ccccn1)N1CCCCN2[C@@H](CO)[C@@H](c3ccc(-c4ccc(F)cc4)cc3)[C@@H]2C1,1.7
O=C1CNC[C@@H]2[C@@H](c3ccc(Br)cc3)[C@H](CO)N12,1.4
N#Cc1cccc(-c2ccc([C@@H]3[C@@H](CO)N4CCCCN(C(=O)Cc5cccnc5)C[C@@H]34)cc2)c1,3
O=C(Cc1ccncc1)N1CCCCN2[C@H](CO)[C@H](c3ccc(C#Cc4ccccc4F)cc3)[C@@H]2C1,-4.3*
C/C=C/c1ccc(C2[C@@H]3CN(Cc4cocn4)C[C@H]2N3)cc1 (stereo not given in full),1.3
O=C(O)[C@@H]1[C@@H](CO)[C@@H]2Cn3c(ccc(C4=CCCCC4)c3=O)[C@H]1N2C(=O)Cc1ccccn1,0.84
Cc1ccccc1-c1ccc([C@@H]2[C@H](CO)N3CCCCN(C(=O)Cc4ccccn4)C[C@@H]23)cc1,-16*
O=C(Cc1ccccn1)N1CCCCN2[C@@H](CO)[C@@H](c3ccc(-c4ccccc4)cc3)[C@@H]2C1,-3.5*
O=C(Cc1ccccn1)N1CCCCN2[C@H](C1)[C@H](c1ccc(-c3ccc(F)cc3)cc1)[C@@H]2CO,1.3
COc1ccc(C#Cc2ccc([C@H]3[C@H]4CN(C(=O)Cc5ccncc5)CCCCN4[C@H]3CO)cc2)cc1,-3.5*
O=C(Cc1ccccc1)N1CCCCN2[C@H](CO)[C@H](c3ccc(C#Cc4ccccc4)cc3)[C@@H]2C1,-1.9
O=C(Cc1ccccn1)N1CCCCN2[C@H](CO)[C@@H](c3ccc(-c4ccccc4F)cc3)[C@@H]2C1,-4.7*
C/C=C/c1ccc([C@@H]2[C@H]3CN(C(=O)Cc4ccncc4)CCCCN3[C@H]2CO)cc1,2.8
N#Cc1cccc(-c2ccc([C@H]3[C@H](CO)N4CCCCN(C(=O)Cc5ccccc5)C[C@@H]34)cc2)c1,3.6
SMILES,IDE exosite inh
CCCC#Cc1ccc([C@H]2[C@H](CO)N3CCCCN(C(=O)Cc4ccccn4)C[C@@H]23)cc1,0.65
O=C(Cc1ccccn1)N1CCCCN2[C@@H](CO)[C@H](c3ccc(-c4ccccc4F)cc3)[C@@H]2C1,0.008
CN(C)CC#Cc1ccc([C@@H]2[C@H](CO)N3CCCCN(C(=O)Cc4ccccn4)C[C@@H]23)cc1,-0.7
O=C(Cc1cccnc1)N1CCCCN2[C@H](CO)[C@H](c3ccc(C#CC4CCCC4)cc3)[C@@H]2C1,1.4
O=C(Cc1cccnc1)N1CCCCN2[C@H](C1)[C@@H](c1ccc(C#CC3CCCC3)cc1)[C@@H]2CO,4.7
CCCC#Cc1ccc([C@H]2[C@H]3CN(C(=O)Cc4ccccn4)CCCCN3[C@H]2CO)cc1,-0.44
O=C1CNC[C@H]2[C@@H](c3ccc(Br)cc3)[C@H](CO)N12,-0.31
O=C(Cc1ccncc1)N1CCCCN2[C@@H](CO)[C@H](c3ccc(C#Cc4ccccc4F)cc3)[C@@H]2C1,-0.41
COC(=O)[C@@H]1[C@@H](CO)[C@@H]2Cn3c(cccc3=O)[C@@H]2N1CC1CC1,1.2
O=C(Cc1cccnc1)N1CCCCN2[C@H](CO)[C@H](c3ccc(C#CC4(O)CCCC4)cc3)[C@H]2C1,2.2
O=C(Cc1ccccn1)N1CCCCN2[C@H](CO)[C@@H](c3ccc(-c4ccccc4)cc3)[C@@H]2C1,-2.4
COc1ccc(C#Cc2ccc([C@H]3[C@@H](CO)N4CCCCN(C(=O)Cc5ccncc5)C[C@H]34)cc2)cc1,0.97
O=C(Cc1ccccn1)N1CCCCN2[C@@H](CO)[C@H](c3ccc(Br)cc3)[C@@H]2C1,-0.37
COc1ccc(-c2ccc([C@@H]3[C@@H](CO)N4CCCCN(C(=O)Cc5ccccc5)C[C@H]34)cc2)cc1,1.4
N#Cc1cccc(-c2ccc([C@@H]3[C@H]4CN(C(=O)Cc5ccncc5)CCCCN4[C@H]3CO)cc2)c1,1
O=C(Cc1ccccn1)N1CCCCN2[C@H](CO)[C@H](c3ccc(-c4ccccc4F)cc3)[C@@H]2C1,-4.2*
O=C(Cc1ccccn1)N1CCCCN2[C@H](CO)[C@H](c3ccc(Br)cc3)[C@H]2C1,-0.15
COc1ccc(-c2ccc([C@@H]3[C@H](CO)N4CCCCN(C(=O)Cc5ccncc5)C[C@@H]34)cc2)cc1,-2.3
O=C(Cc1ccccn1)N1CCCCN2[C@H](CO)[C@@H](c3ccc(-c4ccccc4F)cc3)[C@H]2C1,-0.28
C/C=C/c1ccc([C@@H]2[C@H]3CN(C(=O)Cc4cccnc4)CCCCN3[C@H]2CO)cc1,0.34
O=C(Cc1ccccc1)N1CCCCN2[C@H](CO)[C@H](c3ccc(C#CC4(O)CCCC4)cc3)[C@H]2C1,4.6
O=C(Cc1ccccn1)N1CCCCN2[C@H](CO)[C@@H](c3ccc(Br)cc3)[C@H]2C1,-0.92
O=C(Cc1ccccn1)N1CCCCN2[C@H](C1)[C@@H](c1ccc(C#Cc3ccccc3)cc1)[C@@H]2CO,-6.3*
O=C(Cc1ccccn1)N1CCCCN2[C@@H](CO)[C@@H](c3ccc(-c4ccccc4F)cc3)[C@@H]2C1,-5.6*
O=C(Cc1ccccn1)N1CCCCN2[C@@H](CO)[C@H](c3ccc(-c4ccc(F)cc4)cc3)[C@@H]2C1,2.5

# Source: PubChem
